High-throughput results from PubChem BioAssay.
BAZ2B inh: qHTS Assay for Inhibitors of BAZ2B; actives 4.4% (n = 360,000); AlphaScreen BAZ2B-H3K14Ac peptide displacement; Potency, µM (titrated, usually from 114 µM), for the others: at the highest dose activity change, negative = inhibition, hits mostly inhibitors; note: potency is the fitted concentration of half-maximal effect; % is set by controls: 0 for no effect and ±100 for the full control effect; nearly all actives have a fitted effect of over 60% in size
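AlphaScreen displacement of biotin-H3(5-23)K14Ac peptide (50 nM final) from BAZ2B (50 nM final) in PBS pH 7.4, 0.01% Tween-20; complex preformed 30 min RT, then compounds (top 110 uM) 30 min RT, beads 20 min dark.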
L3MBTL1 inh: qHTS Assay for the Inhibitors of L3MBTL1; Potency, µM (highest dose often 57.1 µM), for the others: at the highest dose activity, negative = inhibition, most hits filed as inhibitors; actives 0.66% (n = 230,000); Lethal(3)malignant brain tumor-like protein 1 (Homo sapiens), Q9Y468; AID 485360, 2010; AlphaScreen L3MBTL1–H3K9me1 peptide binding; note: potency is the fitted concentration of half-maximal effect; % is set by controls: 0 for no effect and ±100 for the full control effect; nearly all actives have a fitted effect of over 60% in size
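L3MBTL1 50 nM + b-AHA-H3(1-15)K9me1 75 nM, 30 min RT; compound added, 30 min RT; streptavidin donor/Ni-chelate acceptor beads 10 ug/mL each final, 30 min RT dark; AlphaScreen read.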
PI5P4K alpha inh: qHTS for Inhibitors of phosphatidylinositol 5-phosphate 4-kinase (PI5P4K). Phosphatidylinositol 5-phosphate 4-kinase type-2 alpha (Homo sapiens), P48426. PI5P4Kalpha enzyme, ADP-Glo luminescence, 60 min; hits give low values. max response, %. actives 1.2% (n = 330,000); active = max response of -50% or lower; inconclusive = between -30% and -50%; inactive = -30% or higher; note: value at the top dose of about 77 µM; % is set by controls: 0 for no effect and ±100 for the full control effect
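Compounds were pin-transferred onto PI5P4Kalpha and substrate in HEPES pH 7.4 buffer with EGTA, CHAPS and 5% DMSO. ATP (5 microM final) started the reaction, which ran 60 minutes at room temperature before ADP-Glo detection.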
HP1b chromo inh: HTS for Inhibitors of HP1-beta Chromodomain Interactions with Methylated Histone Tails; actives 0.56% (n = 390,000); AlphaScreen HP1-beta / biotin-H3K9me3 peptide binding; AID 540317, 2011; Potency, µM (top dose mostly 114 µM), without a hit: at the top dose activity change, negative = inhibition, hits mostly inhibitors; note: potency is the fitted concentration of half-maximal effect; nearly all actives have a fitted effect of over 70% in size
Target sequence (P83916 whole entry, looked up): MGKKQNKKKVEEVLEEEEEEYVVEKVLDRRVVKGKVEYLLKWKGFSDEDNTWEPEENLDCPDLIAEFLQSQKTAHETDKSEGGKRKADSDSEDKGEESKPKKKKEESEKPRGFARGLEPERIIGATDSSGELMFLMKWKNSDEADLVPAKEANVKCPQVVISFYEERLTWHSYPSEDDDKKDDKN
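HP1-beta protein (50 nM final) preincubated 30 min at room temperature with biotinylated H3(1-18)K9me3 peptide (50 nM) in PBS pH 7.4, 0.01% Tween-20, then compound added for 30 min. AlphaScreen streptavidin donor/nickel chelate acceptor beads (10 ug/mL final), 30 min dark, luminescence read.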
JMJD2E inh: qHTS Assay for Inhibitors of Human Jumonji Domain Containing 2E (JMJD2E) | Lysine-specific demethylase 4E (Homo sapiens), B2RXH2 | JMJD2E catalytic domain, FDH-coupled NADH fluorescence (FDH is formaldehyde dehydrogenase) | Potency, µM (highest dose often 57.1 µM), for the others: at the top dose activity change, negative = inhibition, usual class: inhibitors | actives 1.6% (n = 230,000); active = well fitted inhibition curve with a large enough effect, not every such curve was filed as active; inconclusive = small, poorly fitted or top-dose-only effect, or another doubt; inactive = no such curve, though single readings can be large or run the other way;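 note: potency is the fitted concentration of half-maximal effect; 0% = wells with enzyme and -100% = buffer wells without enzyme; nearly all actives have a fitted effect of over 50% in size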
Target sequence (B2RXH2 1-337 limits assumed): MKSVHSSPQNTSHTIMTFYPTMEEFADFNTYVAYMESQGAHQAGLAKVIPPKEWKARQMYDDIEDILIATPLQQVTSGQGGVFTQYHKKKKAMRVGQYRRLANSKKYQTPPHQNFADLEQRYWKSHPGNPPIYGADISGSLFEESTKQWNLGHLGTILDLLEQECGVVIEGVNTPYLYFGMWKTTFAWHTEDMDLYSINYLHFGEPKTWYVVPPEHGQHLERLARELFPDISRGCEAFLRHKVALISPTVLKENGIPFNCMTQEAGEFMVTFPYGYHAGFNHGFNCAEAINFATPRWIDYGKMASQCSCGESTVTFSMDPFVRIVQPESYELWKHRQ
JMJD2A Tudor inh: qHTS Assay for Inhibitors of JMJD2A-Tudor Domain; actives 4.4% (n = 390,000); AlphaScreen JMJD2A-Tudor / H3K4me3 peptide binding; AID 504339, 2011; Potency, µM (highest dose often 114 µM), without a hit: at the highest dose activity change, negative = inhibition, usual class: inhibitors; Lysine-specific demethylase 4A (Homo sapiens), O75164; note: potency is the fitted concentration of half-maximal effect; % is set by controls: 0 for no effect and ±100 for the full control effect; nearly all actives have a fitted effect of over 50% in size
* = called active by the depositor; ! = not confirmed by another sample; [ ] = dose if it differs, or a comment. This is a sample that favours compounds with a hit; in the whole collection about 5.7% have one here. Unless noted, calls come from the whole dose curve; as a rule, active = well fitted inhibition curve with a large enough effect; inconclusive = small, poorly fitted or top-dose-only effect; inactive = no such curve, though single readings can be large or run the other way.

Results for COc1ccc(S(=O)(=O)c2cc(NS(=O)(=O)c3ccc(Cl)cc3)c(C)c(C)c2O)cc1 ?
BAZ2B inh: -12%; HP1b chromo inh: 15%; JMJD2A Tudor inh: -22%

Results for CC(=O)Nc1nonc1-c1nnc(SCC(=O)Nc2cc(C)cc(C)c2)n1C ?
BAZ2B inh: 1%; HP1b chromo inh: 38%; JMJD2A Tudor inh: 0%

Results for O=c1cc(CO)oc(C(Nc2ccccn2)c2ccccc2Cl)c1O (configuration not stated) ?
BAZ2B inh: inconclusive; PI5P4K alpha inh: 1; HP1b chromo inh: inconclusive; JMJD2E inh: inconclusive; JMJD2A Tudor inh: 28µM*

What do the screens show for `COc1ccc(NC(=O)C2CCN(S(=O)(=O)c3c(C)noc3/C=C/c3cccs3)CC2)cc1Cl`?
HP1b chromo inh: 30%; JMJD2A Tudor inh: -20%

Results for Cc1ccc(NC(=O)C2CCCN(C(=O)c3ccc(Cl)cc3)C2)cc1S(=O)(=O)N1CCOCC1 (configuration not stated) ?
L3MBTL1 inh: 5%; PI5P4K alpha inh: -3; HP1b chromo inh: 35%; JMJD2E inh: 0%; JMJD2A Tudor inh: -14%

Results for Cc1ccc(N2CCN(CC3CC=CCC3)CC2)cc1 (configuration not stated) ?
BAZ2B inh: inconclusive; L3MBTL1 inh: -8%; HP1b chromo inh: inconclusive; JMJD2E inh: -4%; JMJD2A Tudor inh: inconclusive

Results for CC(S(=O)(=O)c1ccccc1)S(=O)(=O)c1ccccc1 ?
PI5P4K alpha inh: 6

What do the screens show for `O=C(Nc1ccc(O)cc1C(=O)O)c1ccc2c(c1)C(=O)N(Cc1ccco1)C2=O`?
BAZ2B inh: 50µM*; L3MBTL1 inh: -7%[11.4 µM]; HP1b chromo inh: -9%; JMJD2E inh: 5%; JMJD2A Tudor inh: inconclusive

How did CCOc1cc(N2CCOCC2)c(OCC)cc1NC(=O)COC(=O)CCOc1ccc(C(C)(C)C)cc1 do in these assays?
BAZ2B inh: 35µM*; L3MBTL1 inh: -10%; PI5P4K alpha inh: 2; HP1b chromo inh: inconclusive; JMJD2A Tudor inh: 20µM*

What do the screens show for `CCOC(=O)c1[nH]cnc1C(=O)Nc1cccc(Cl)c1`?
BAZ2B inh: 89µM*; L3MBTL1 inh: -11%; PI5P4K alpha inh: 7; HP1b chromo inh: 3%; JMJD2E inh: 3%; JMJD2A Tudor inh: -15%

Results for COc1cccc(CNCC(=O)N2C(C)CCCC2C)c1 (configuration not stated) ?
BAZ2B inh: 50µM*; L3MBTL1 inh: 3%; HP1b chromo inh: inconclusive; JMJD2E inh: -20%; JMJD2A Tudor inh: 3.5µM*

What do the screens show for `CCc1ccc2oc(-c3ccc(OC)cc3)cc(=Nc3c(C)n(C)n(-c4ccccc4)c3=O)c2c1`?
BAZ2B inh: 40µM*; PI5P4K alpha inh: 5; HP1b chromo inh: inconclusive; JMJD2E inh: inconclusive; JMJD2A Tudor inh: inconclusive

How did CC(/C=N/NC(=S)Nc1cccc(S(=O)(=O)N(C)C)c1)c1ccccc1 (configuration not stated) do in these assays?
BAZ2B inh: -6%; L3MBTL1 inh: -1%; PI5P4K alpha inh: -15; HP1b chromo inh: 13%; JMJD2E inh: -4%; JMJD2A Tudor inh: 20µM*

How did O=C1C2C3C=CC(CC3)C2C(=O)N1/N=C/c1ccc(O)cc1 (configuration not stated) do in these assays?
BAZ2B inh: -4%; L3MBTL1 inh: 3%; HP1b chromo inh: 20%; JMJD2E inh: -1%; JMJD2A Tudor inh: -3%

What do the screens show for `Cc1ccc(NS(=O)(=O)c2cccc(C(=O)NNC(=O)c3cccn3C)c2)c(C)c1`?
BAZ2B inh: 45µM*; PI5P4K alpha inh: -10; HP1b chromo inh: -6%; JMJD2A Tudor inh: inconclusive

Results for O=C(COc1ccccc1C(=O)N/N=C\c1ccc(O)c(O)c1)N/N=C/c1ccc(O)c(O)c1 ?
BAZ2B inh: 1.6µM*; L3MBTL1 inh: 1.6µM*; PI5P4K alpha inh: -73*; HP1b chromo inh: 7.9µM*; JMJD2E inh: 13µM*; JMJD2A Tudor inh: 2.2µM*

How did COc1ccc(C(=O)CSc2n[nH]c(-c3ccco3)n2)cc1 do in these assays?
BAZ2B inh: -3%; L3MBTL1 inh: 0%; HP1b chromo inh: 14%; JMJD2E inh: 2%; JMJD2A Tudor inh: -12%

Results for Oc1ccc(/C=N\Nc2cc(N3CCOCC3)nc(N3CCOCC3)n2)c(O)c1 ?
BAZ2B inh: inconclusive; L3MBTL1 inh: -5%; PI5P4K alpha inh: 2; HP1b chromo inh: -16%; JMJD2E inh: 14µM*; JMJD2A Tudor inh: inconclusive

How did CC(C)(C)OC(=O)N1CCC(NC(=O)c2[nH]cnc2C(=O)Nc2ccon2)CC1 do in these assays?
BAZ2B inh: 56µM*; L3MBTL1 inh: -1%; PI5P4K alpha inh: -2; HP1b chromo inh: 63%; JMJD2A Tudor inh: -23%

How did O=C(Cn1cc(SCc2ccc(F)cc2)c2ccccc21)N1CCCC1 do in these assays?
BAZ2B inh: -25%; HP1b chromo inh: 39%; JMJD2A Tudor inh: -8%

What do the screens show for `COc1ccc(Cl)cc1NC(=O)CSc1ccc2nnc(CCNS(=O)(=O)c3ccccc3)n2n1`?
BAZ2B inh: -2%; HP1b chromo inh: 43%; JMJD2A Tudor inh: -4%

Results for O=C1CN(C(=O)COc2ccc(Cl)cc2)C(c2ccc(F)cc2)c2cc(Br)ccc2N1 (configuration not stated) ?
BAZ2B inh: -4%; HP1b chromo inh: 13%; JMJD2A Tudor inh: -28%

What do the screens show for `COc1ccc(CCNC2=C(Cl)C(=O)N(CCc3ccccc3)C2=O)cc1OC`?
BAZ2B inh: 28%; PI5P4K alpha inh: 5; HP1b chromo inh: 98%; JMJD2E inh: -3%; JMJD2A Tudor inh: 3%

What do the screens show for `C/C=C/C(=O)N1CC2(CC(c3cccc(NC(=O)CCCCC)c3)=NO2)C[C@H]1C(N)=O` (some centres not stated)?
BAZ2B inh: inconclusive; JMJD2E inh: -2%

Results for S=c1[nH]nc(Cc2c[nH]c3ccccc23)o1 ?
BAZ2B inh: -4%; L3MBTL1 inh: 8%; HP1b chromo inh: 13%; JMJD2E inh: -3%; JMJD2A Tudor inh: 79µM*

What do the screens show for `CCN1CCN(CC(=O)N/N=C/c2cc(Br)cs2)CC1`?
BAZ2B inh: 25µM*; L3MBTL1 inh: inconclusive; PI5P4K alpha inh: 1; HP1b chromo inh: inconclusive; JMJD2A Tudor inh: 4µM*
